This is part of a sample that, as a whole, favours compounds with a hit. Of some 83,000 tested, about 20% had one in any assay.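 Assay: single dose, 48 h. Readout: percent growth (0 = no net growth; negative = cell death). Active: <10.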 Unmarked numbers belong to inactive results. Active and inactive are the calls of the source.
What was measured:
Experiment in all cases: NCI-60 one-dose screen, 48 h (100 = growth as untreated, 0 = no growth, -100 = all killed)
Conditions in all cases: 10 µM unless noted
DU-145 prostate = system: DU-145 prostate
K-562 leukemia = system: K-562 leukemia
MALME-3M melanoma = system: MALME-3M melanoma
MDA-MB-231 breast = system: MDA-MB-231 breast
RXF 393 renal = system: RXF 393 renal
SF-268 CNS = system: SF-268 CNS
SF-295 CNS = system: SF-295 CNS
SF-539 CNS = system: SF-539 CNS
UACC-257 melanoma = system: UACC-257 melanoma
M14 melanoma = system: M14 melanoma

| Compound | growth (DU-145 prostate) | growth (K-562 leukemia) | growth (MALME-3M melanoma) | growth (MDA-MB-231 breast) | growth (RXF 393 renal) | growth (SF-268 CNS) | growth (SF-295 CNS) | growth (SF-539 CNS) | growth (UACC-257 melanoma) | growth (M14 melanoma) |
| --- | --- | --- | --- | --- | --- | --- | --- | --- | --- | --- |
| COc1cc2c(-c3cc4c(cc3CNCCc3ccc5c(c3)OCO5)OCO4)cccc2c(OC)c1O | 95.8% | 20% | 103% | 69.4% | 74.9% | 68% | 92.2% | 88.4% | 96.1% | 84.4% |
| O=C1Nc2cc(Cl)ccc2/C1=C\c1c(-c2ccc(F)cc2)nc2ccccn12 | -17.9% (active) | – | 41.4% | 50.3% | -23.8% (active) | 20% | -58.2% (active) | -26.4% (active) | 68.7% | -10.8% (active) |
| NC1=NN=C(N)C1=Cc1cc2ccccc2n2nnnc12 | 100% | 92.9% | 108% | 95.5% | 110% | 98.6% | 99.3% | 102% | 98.3% | 111% |
| Cc1cc2nc3c4cc([N+](=O)[O-])ccc4n(CCN(C)C)c3nc2cc1C | 8.55% (active) | 0.995% (active) | -40.1% (active) | -1.27% (active) | -50.6% (active) | -0.874% (active) | 0.581% (active) | -14.5% (active) | -1.98% (active) | -27.3% (active) |
| Oc1cccc(CCc2ccc(Oc3cc(CCc4cccc(O)c4)cc(O)c3O)cc2)c1 | 88.8% | – | 110% | 72.8% | 81% | 51.7% | 96.7% | 73.9% | 95.6% | 81.2% |
| CC(Oc1ccc(C(=O)O)cc1C(F)(F)F)c1ccc(Oc2ccccc2)cn1 (stereo unspecified) | 111% | 82.8% | 101% | 101% | 95.8% | 94.6% | 100% | 95.9% | 97.7% | 103% |
| Cc1ccc(C(=O)/C(=C/c2ccc([N+](=O)[O-])cc2)SCc2ccc(Cl)cc2)cc1 | 86.9% | – | 83.3% | 83.8% | 95.4% | 69.8% | 83.3% | 112% | 83% | 74.6% |
| Cc1nn(-c2ccccc2)c(Oc2c(Cl)cccc2Cl)c1/C=N/N=c1\sc2ccccc2n1C | 67.7% | 28.3% | 81.6% | 51.3% | 54.7% | 52.2% | 54.3% | 49.9% | 71.3% | 60.8% |
| CN(C)CC(O)c1ccc(/C=C/c2ccc(Cl)cc2)cc1 (stereo unspecified) | -88.8% (active) | -47.6% (active) | 21.9% | -82.3% (active) | 8.01% (active) | -52.4% (active) | -48.2% (active) | -67.6% (active) | -81.2% (active) | -34.8% (active) |
| CCOC(=O)Oc1c(OC)cc(C(=O)c2ccc(OC)c(O)c2OC)cc1OC | 13.8% | 10.8% | 49.1% | 30.8% | -10.1% (active) | 48.7% | 22.6% | -15.7% (active) | 47.3% | -9.21% (active) |
| CCN(CC)CCCC(C)Nc1cc(O)cc2cccnc12 (stereo unspecified) | 113% | 87.4% | 128% | 69.4% | 105% | 98.6% | 104% | 103% | 93.8% | 113% |
| CC/C(=C\c1ccc(OC)cc1)C(=O)c1ccc(OC)cc1 | 105% | – | 114% | 96.4% | 126% | 101% | 76.5% | 96.5% | 101% | 102% |
| COc1cc2c(c(OC)c1OC)-c1ccc(NNC(=S)N(Cc3cccc(C[N+](Cc4cccc(CNC56CC7CC(CC(C7)C5)C6)c4)(Cc4cccc(CNC56CC7CC(CC(C7)C5)C6)c4)Cc4cccc(CN(C(=S)NNc5ccc6c(cc5=O)[C@@H](NC(C)=O)CCc5cc(OC)c(OC)c(OC)c5-6)C56CC7CC(CC(C7)C5)C6)c4)c3)C34CC5CC(CC(C5)C3)C4)c(=O)cc1[C@@H](NC(C)=O)CC2 (stereo partly specified) | 21.3% | – | -48.1% (active) | -26.3% (active) | 20.2% | 18.3% | 20.3% | 0.867% (active) | 43.1% | -53.4% (active) |
| Oc1ccc(C(c2ccc(O)cc2)c2ccc(Br)cn2)cc1 | 47.4% | 73.5% | 99.3% | 83% | -22% (active) | 104% | -17.1% (active) | 84.9% | 91.3% | 78.8% |
| Cc1ccc(C(=O)/C(=C\c2ccc([N+](=O)[O-])cc2)S(=O)Cc2ccc(F)cc2)cc1 (stereo unspecified) | 18.6% | – | -3.22% (active) | 11% | -80% (active) | 19.5% | 62.5% | 15.4% | 91.6% | 28.2% |
| Cc1nn(-c2ccccc2)c(Cl)c1/C=N\N=c1/sc2ccccc2n1C | 108% | – | 112% | 93.2% | 109% | 101% | 109% | 97.5% | 97.1% | 99.8% |
| CNC(=O)c1cccc(Cn2nc(C)c(NC(=O)c3ccc(COc4ccc(C(F)(F)F)cc4C)cc3)c2C)n1 | 61.2% | 30.4% | 83.8% | 75.2% | 64.5% | 61.2% | 25.8% | 72% | 20.7% | 53.7% |
| CSc1nc2sc3cccc(Cl)c3n2c(=N)c1C#N | 105% | 106% | 95.3% | 90.1% | 131% | 102% | 108% | 109% | 108% | 102% |
| COc1cc(C(=O)Nc2cc3c(cc2Oc2cc(C)cc(C)c2)C(=O)N(C)[C@@H](CC(=O)N(C)O)C(=O)N3)c(Br)c(OC)c1OC | -31.7% (active) | – | -55.3% (active) | -34.3% (active) | -56.7% (active) | -27.1% (active) | -34.6% (active) | -46.7% (active) | -12.4% (active) | -88.2% (active) |
| C#Cc1cccc(NC(=O)c2cccc(NC(=O)CCl)c2)c1 | 4.82% [8.25 µM] (active) | – | -80.3% [8.25 µM] (active) | -80.5% [8.25 µM] (active) | -20.9% [8.25 µM] (active) | 8.4% [8.25 µM] (active) | 21.9% [8.25 µM] | -97.1% [8.25 µM] (active) | 28.1% [8.25 µM] | 0.864% [8.25 µM] (active) |
| CCCCN1C=CCN(CCCC)C1 | 71.8% | – | -22.1% (active) | 75.2% | 113% | 58% | 55.6% | 78.6% | 10.8% | 46% |
| CN(CCN(C)c1ccc(C(=N)N)cc1)c1ccc(C(=N)N)cc1 | 98.9% | – | 57.9% | 91.3% | 118% | 109% | 94.1% | 93.2% | 92.6% | 103% |
| Cc1c2cc[nH]c(=O)c2c(C)c2c1[nH]c1cc(OCCN3CCN(C)CC3)ccc12 | 2.69% (active) | – | -58.8% (active) | 4% (active) | -25% (active) | 11.8% | 3.16% (active) | -0.233% (active) | -1.41% (active) | -37.1% (active) |
| C[C@H]1[C@H](C)CC[C@]2(C(=O)Nc3ccc4ncccc4c3)CC[C@]3(C)C(=CC[C@@H]4[C@@]5(C)CCCNC(C)(C)[C@@H]5CC[C@]43C)[C@H]12 | -74.1% (active) | – | -78.5% (active) | -71.9% (active) | -84.8% (active) | -40.4% (active) | -50.8% (active) | -72.9% (active) | -86.9% (active) | -92% (active) |
| Cc1nc2sccn2c1-c1cn2ccsc2n1 | 76.3% | – | 77.7% | 81.3% | 77.5% | 102% | 89.9% | 90.5% | 91% | 93.7% |
